From PubChem BioAssay
KB-V1 MDR tox: kills drug-selected multidrug resistant KB-V1 cells; Potency, µM (highest dose often 46.1 µM), most hits filed as cytotoxic; 3.4% of 400,000 active; KB-V1 MDR cells viability, CellTiter-Glo, 72 h; note: nearly all actives have a fitted effect of over 60% in size
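Potencies derive from concentration-effect curves fitted to normalized luminescence (CellTiter-Glo) of KB-V1 cells treated for 72 h at 37 degrees C in phenol-red-free DMEM containing 10% FBS.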
S-ASM inh: blocks human secretory acid sphingomyelinase; P17405; placental ASM, HMU-PC fluorogenic substrate, 60 min; Potency, µM (top dose mostly 57.5 µM), most hits filed as inhibitors; 0.006% of 340,000 active
Target sequence (P17405 47-631 limits assumed): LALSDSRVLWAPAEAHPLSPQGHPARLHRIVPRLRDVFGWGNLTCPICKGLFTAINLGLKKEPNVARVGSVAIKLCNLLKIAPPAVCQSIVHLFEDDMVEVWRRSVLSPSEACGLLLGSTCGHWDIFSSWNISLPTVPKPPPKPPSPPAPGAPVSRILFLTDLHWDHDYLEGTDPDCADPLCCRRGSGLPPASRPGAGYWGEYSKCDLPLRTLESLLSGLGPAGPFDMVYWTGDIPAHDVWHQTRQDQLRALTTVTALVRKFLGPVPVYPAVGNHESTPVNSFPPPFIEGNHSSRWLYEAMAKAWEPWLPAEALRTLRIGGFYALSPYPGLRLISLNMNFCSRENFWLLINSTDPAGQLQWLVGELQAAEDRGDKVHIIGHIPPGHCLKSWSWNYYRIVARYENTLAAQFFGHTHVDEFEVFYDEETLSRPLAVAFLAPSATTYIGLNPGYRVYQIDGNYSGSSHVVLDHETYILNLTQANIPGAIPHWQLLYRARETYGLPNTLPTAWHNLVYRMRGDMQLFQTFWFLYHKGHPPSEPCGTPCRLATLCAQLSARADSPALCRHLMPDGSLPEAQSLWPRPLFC
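Fluorescence read-out (Ex 386 nm, Em 447 nm) after stopping the reaction at pH 10. Enzyme: ASM from human placenta; substrate HMU-PC0, 9 uM final; 60 min, 37 °C. Compound preincubation 10 min, ambient temperature.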
SW480 rerep: DNA re-replication induction in SW480 cells | SW480 DNA re-replication, Hoechst DNA content imaging, 48 h | Potency, µM (series often up to 46.1 µM), most hits filed as activators | 1.8% of 340,000 active | AID 624297; note: nearly all actives have a fitted effect of over 55% in size
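Cells (250 per well) received 23 nL compound or DMSO by pin tool and were kept 48 hr at 37 C, 5% CO2. Nuclei were then stained with Hoechst for 40 min and scanned for DNA content.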
MCF10A rereplic: DNA re-replication induction in MCF 10a cells | 2.9% of 350,000 active | Potency, µM (top dose mostly 46.1 µM), most hits filed as activators | MCF 10A DNA re-replication, Hoechst nuclear intensity, 48 h; note: nearly all actives have a fitted effect of over 50% in size
KB-3-1 tox: KB-3-1 parental cell cytotoxicity. Potency, µM (top dose mostly 46.1 µM), actives largely listed as cytotoxic. AID 1347075. 1.4% of 400,000 active. KB-3-1 viability, CellTiter-Glo ATP luminescence, 72 h; note: nearly all actives have a fitted effect of over 60% in size
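Screening of KB-3-1 cells (DMEM, 10% FBS, phenol-red free) ran from lowest to highest compound concentration; after 72 h at 37 °C viability was read luminescently and curves fitted.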
Giardia kill: kills Giardia lamblia; activity change, % at 7.66 µM, hits read low; Giardia lamblia trophozoite viability; AID 540267; 0.15% of 340,000 active; in the data active = activity change below about -80%; inconclusive = between about -30% and that limit;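 note: parasites exposed to compound for two days anaerobically before the ATP read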
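Media and compound were dispensed first, then trophozoites at 100 cells/well; plates sat 48 hrs at 37 deg C without oxygen before ATP luminescence reagent was added and read after 15-30 min at room temperature.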
Each line names hits and unclear results; the compound was inactive in the other large screens. Rows were chosen to be rich in hits. Some 6.9% of all compounds tested hit in one or more screens of this group. Unless noted, calls come from the whole dose curve; as a rule, active = well fitted curve in the direction sought with a large enough effect; inconclusive = small, poorly fitted or top-dose-only effect, or another doubt; inactive = no such curve, though single readings can be large; an effect the other way counts as inactive or inconclusive.

Cc1ccc2nc(/C(C#N)=C\c3ccc([N+](=O)[O-])o3)[nH]c2c1	SW480 rerep inconclusive, MCF10A rereplic 9.2µM
CCOCC(=O)Nc1c(C(=O)Nc2ccccc2OC)oc2ccccc12	KB-V1 MDR tox 1.8µM
O=C(COc1ccc(Cl)cc1Cl)Nc1ccccn1	KB-V1 MDR tox inconclusive, KB-3-1 tox inconclusive, Giardia kill -101
CCOC(=O)N1CCN(CC(=O)Nc2c(C(=O)OC)[nH]c3cc(C)ccc23)CC1	none
CC1CCCCN1CCNC(=O)c1ccc2c(=O)n(Cc3ccc(Cl)cc3)c(=S)[nH]c2c1 (centres undefined)	SW480 rerep inconclusive, MCF10A rereplic 7.3µM
COc1ccc(CNC(=O)Cn2c(=O)n3nc(-c4ccc(OC)cc4)nc3c3ccccc32)cc1	KB-V1 MDR tox inconclusive (no result: S-ASM inh, SW480 rerep, MCF10A rereplic, Giardia kill)
COc1ccccc1-c1ccc(/C=C2\C=CC(=O)O2)o1	SW480 rerep inconclusive, MCF10A rereplic 20.6µM
COC(=O)c1ccc(NC(=O)CC2C(=O)N(c3cccc(F)c3)C(=O)N2CC(C)C)cc1 (centres undefined)	none (no result: S-ASM inh, SW480 rerep, MCF10A rereplic, Giardia kill)
CCc1ccccc1NC(=O)CN(C)C(=O)CSc1nc2cc(Cl)ccc2s1	KB-V1 MDR tox 14.6µM, SW480 rerep inconclusive
CCOc1ccc2nc(NC(=O)CN3CCC(n4nnc5cc(F)ccc54)CC3)sc2c1	KB-V1 MDR tox 21µM, MCF10A rereplic inconclusive, KB-3-1 tox inconclusive
Cc1ccc(S(=O)(=O)/N=C2\C=C(NS(=O)(=O)c3ccccc3)C(=O)c3ccccc32)c(C)c1	MCF10A rereplic inconclusive
OCCNc1nc(-c2ccccc2)c2ccccc2n1	SW480 rerep inconclusive, MCF10A rereplic inconclusive
Cc1ccc(CNC(=O)C2CCCN(S(=O)(=O)c3c(C)noc3/C=C/N(C)C)C2)cc1 (centres undefined)	MCF10A rereplic 14.6µM
COc1cc2sc(-c3ccccc3OC)c(-c3ccc(O)cc3)c2cc1OC	SW480 rerep inconclusive, Giardia kill inconclusive
O=S(=O)(c1cccs1)N1CCN(Cc2nc3ccccc3s2)CC1	KB-V1 MDR tox 23µM
COc1ccc(Cl)cc1NC(=O)CSc1nnc(C)n2c1cc1occc12	none (no result: S-ASM inh, SW480 rerep, MCF10A rereplic, Giardia kill)
CCc1ccc2[nH]c(=O)c(C(c3nnnn3CC3CCCO3)N3CCCc4ccccc43)cc2c1 (centres undefined)	KB-V1 MDR tox inconclusive, SW480 rerep inconclusive, MCF10A rereplic inconclusive
Cc1ccc(-c2nnn(CC(=O)N(c3ccccc3)C(C(=O)NCC3CCCO3)c3ccc(F)cc3)n2)o1 (centres undefined)	none
CC[C@H](c1ccc(O)cc1)[C@@H](CC)c1ccc(O)cc1	MCF10A rereplic 11µM (no result: KB-V1 MDR tox, S-ASM inh, KB-3-1 tox, Giardia kill)
CCNc1c(NC(=O)c2cc(OCC)c(OCC)c(OCC)c2)c(=O)oc2ccccc12	none (no result: S-ASM inh, SW480 rerep, MCF10A rereplic, Giardia kill)
COc1cccc(C(=O)CSc2nc3ccccc3n2CC(=O)N2CCOCC2)c1	KB-V1 MDR tox 21µM
CC1=NNC(=O)C1CC(=O)N/N=C/C=C/c1ccccc1 (centres undefined)	none
CCc1ccc(-c2cc(C)no2)cc1S(=O)(=O)N1CCN(c2ccc(OC)cc2)CC1	KB-V1 MDR tox inconclusive, KB-3-1 tox inconclusive
O=C1/C(=C/c2cccnc2)CCC/C1=C\c1cccnc1	KB-V1 MDR tox 3.3µM, SW480 rerep 1.3µM, MCF10A rereplic 1.2µM, KB-3-1 tox inconclusive, Giardia kill inconclusive
CC1CC=CC2C1C(=O)N(Cc1ccccc1)C2c1ccoc1 (centres undefined)	none (no result: KB-V1 MDR tox, S-ASM inh, SW480 rerep, MCF10A rereplic, KB-3-1 tox)
CN1C/C(=C/c2ccsc2)C(=O)/C(=C/c2ccsc2)C1	KB-V1 MDR tox inconclusive, SW480 rerep 3.3µM, MCF10A rereplic 18µM, KB-3-1 tox inconclusive
Cc1nc2ccc(NC(=S)N3CCCC3)cc2nc1C	MCF10A rereplic 0.73µM
CCOc1cc(C(=O)NC(C)C2CC3CCC2C3)cc(OCC)c1OCC (centres undefined)	MCF10A rereplic 13µM
O=[N+]([O-])c1cccc(/C=N/n2cnnc2)c1	none
O=C(NCc1ccc2c(c1)OCO2)C1CC(c2ccccc2O)=NO1 (centres undefined)	MCF10A rereplic inconclusive
COc1ccc(C)cc1NC(=O)N1CCN(c2nnc(C)c3c(C)n(-c4ccccc4)nc23)CC1	none (no result: S-ASM inh, SW480 rerep, MCF10A rereplic, Giardia kill)
CC(=O)c1ccc(N2CCN(C(=O)COc3ccc4c(c3)CCC4)CC2)cc1	none
CCC(C(=O)NC1CCCC1)n1c(C2CC2)nc2ccccc21 (centres undefined)	KB-V1 MDR tox inconclusive (no result: S-ASM inh, SW480 rerep, MCF10A rereplic, Giardia kill)
CC(NC(=O)c1ccc2c(c1)N(Cc1cccc(F)c1)C(=O)c1ccccc1S2)c1ccccc1 (centres undefined)	none (no result: S-ASM inh, SW480 rerep, MCF10A rereplic, Giardia kill)
Cn1ncc(Cl)c1C(=O)NCc1ccc2c(c1)OCO2	none
C=CCn1c(=N)c(C(=O)NCCCOC)cc2c(=O)n3ccccc3nc21	SW480 rerep 1.3µM, MCF10A rereplic 2.1µM
COc1ccc(NC(=O)COc2ccccc2Cc2ccccc2)cc1S(N)(=O)=O	KB-V1 MDR tox 10µM, KB-3-1 tox 16µM
CCCCNc1c(-c2ccc(OC)c(SC3CCCCC3)c2)nc2cc(C)ccn12	KB-V1 MDR tox inconclusive, MCF10A rereplic inconclusive, KB-3-1 tox inconclusive
CC(C)NC(=O)COc1ccc(Cl)cc1Cl	KB-V1 MDR tox inconclusive, SW480 rerep 16µM, MCF10A rereplic inconclusive
COc1ccc(CCNC(=O)CSc2nc3ccccc3nc2Cc2ccc(C)cc2)cc1OC	none (no result: S-ASM inh, SW480 rerep, MCF10A rereplic, Giardia kill)
CCOc1c(Cl)cc(CNc2ccc(S(N)(=O)=O)cc2)cc1OC	none
Cc1ccc(S(=O)(=O)N2CCN(C(=O)CSC(=S)N3CCCC3)CC2)c(C)c1	KB-V1 MDR tox inconclusive
COc1ccc(S(=O)(=O)N2CCN(c3ccccc3)CC2)cc1OC	SW480 rerep inconclusive
COc1ccc(C(C)=O)cc1CSc1nnc(C)n1-c1ccccc1	KB-V1 MDR tox 21µM
c1coc(-c2nnc(SCc3nc4ccccc4[nH]3)o2)c1	KB-V1 MDR tox 15µM, KB-3-1 tox inconclusive
CCn1c(SCC(=O)Nc2cccnc2Cl)nnc1-c1ccccc1	KB-V1 MDR tox 20.6µM
CCOC(=O)c1sc2nc(-c3ccco3)c3c(c2c1N)CC(C)(C)OC3	KB-V1 MDR tox 12µM, MCF10A rereplic 23µM
C/C(=N\NC(=O)C1(C)CC1(Br)Br)c1ccc(NC(=O)c2ccc(C)o2)cc1 (centres undefined)	KB-V1 MDR tox 21µM, MCF10A rereplic inconclusive, KB-3-1 tox inconclusive
CCCC(=O)NC(c1ccc(OC)cc1)c1ccc2cccnc2c1O (centres undefined)	KB-V1 MDR tox 7.31µM, MCF10A rereplic inconclusive, KB-3-1 tox inconclusive
CN(C(=O)CSc1nc2ccc(NC(=O)c3cccc(F)c3)cc2s1)c1ccccc1	KB-V1 MDR tox 9.2µM, KB-3-1 tox inconclusive (no result: S-ASM inh, SW480 rerep, MCF10A rereplic, Giardia kill)
COc1ccccc1OCc1ccc(C(=O)N2N=C(C(F)F)CC2(O)C(F)F)o1 (centres undefined)	KB-V1 MDR tox 16µM, MCF10A rereplic inconclusive
NC(=O)CSc1nnc(-c2ccc3c(c2)OCO3)o1	none
